M1 PAM: positive allosteric modulators of human M1 muscarinic receptor. AID 588819. activation, % at 3 µM. CHO-K1 hM1, Fluo-8 calcium fluorescence, ACh EC20; 0% = ACh EC20, 100% = maximal ACh. P11229. 360,000 tested, 0.088% active; in the data active = activation above about 19%, passing the limit was not always enough
Target sequence (P11229 whole entry, looked up): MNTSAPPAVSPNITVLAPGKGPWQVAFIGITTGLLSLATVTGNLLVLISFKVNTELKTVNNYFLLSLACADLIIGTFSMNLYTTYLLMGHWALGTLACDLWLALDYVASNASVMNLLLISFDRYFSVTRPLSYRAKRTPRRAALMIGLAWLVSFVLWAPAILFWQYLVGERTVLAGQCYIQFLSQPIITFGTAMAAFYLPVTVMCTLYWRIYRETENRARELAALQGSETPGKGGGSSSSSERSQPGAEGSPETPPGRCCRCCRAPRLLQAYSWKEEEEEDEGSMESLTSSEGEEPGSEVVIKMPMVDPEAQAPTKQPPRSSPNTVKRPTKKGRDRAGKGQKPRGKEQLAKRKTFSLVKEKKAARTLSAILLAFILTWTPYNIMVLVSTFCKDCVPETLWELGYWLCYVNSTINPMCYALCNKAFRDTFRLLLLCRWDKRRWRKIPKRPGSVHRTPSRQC
M1 ag parental: M1 agonist counterscreen hit in parental CHO-K1 cells; Fluo-8 calcium fluorescence; scaled to maximal ATP response, vehicle zero; activation, % at 3 µM; 360,000 tested, 0.48% active; AID 602248; in the data active = activation above about 15%;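 also: untransfected CHO-K1 host cells lacking M1 receptor as counterscreen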
CHO-K1 Ca antag: nonselective inhibitor or artifact in parental CHO-K1 cells. ATP-induced calcium, Fluo-8 fluorescence. inhibition, % at 3 µM. 360,000 tested, 0.6% active. AID 602250;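 active = inhibition above a per-plate cutoff, the plate's mean sample inhibition plus 3 SD, cut at about 24% in these data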
M1 PAM parental: counter-screen for M1 PAMs: effect in parental CHO-K1 cells. ATP EC20, Fluo-8 calcium fluorescence; 0% at ATP EC20, 100% at ATP max. activation, % at 3 µM. 360,000 tested, 0.02% active;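 active = activation above the run cutoff, the mean activation of all test compounds plus 3 SD, cut at about 40% in these data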;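 also: peak over basal fluorescence ratio in a 140 s read after ATP addition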
CHRM1 antagonist: human CHRM1 antagonism | P11229 | CHO-K1 hM1, Fluo-8 calcium fluorescence, ACh EC80 antagonist | inhibition, % at 3 µM | 360,000 tested, 1.3% active;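 active = percent inhibition above its own plate's cutoff, namely the mean of that plate's compound wells plus 3 SD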;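 also: peak over basal fluorescence ratio during 140 s after agonist addition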
M1 ag: human M1 muscarinic receptor agonism; P11229; activation, % at 3 µM; CHO-K1 hM1, Fluo-8 calcium fluorescence, agonist mode; 0% DMSO, 100% acetylcholine EC100; 360,000 tested, 0.33% active;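 active = activation above the run's mean compound activation plus 3 SD, cut at about 16% in these data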;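 also: peak over basal fluorescence ratio within a 140 s kinetic read after compound addition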
Hits are given with their value; . = inactive. Most compounds without a hit are left out; they make up all but 2.3% or so of the library.

SMILES	M1 PAM	M1 ag parental	CHO-K1 Ca antag	M1 PAM parental	CHRM1 antagonist	M1 ag
CN(C)c1cc[n+](CC(=O)c2ccc(Br)cc2)cc1	.	.	.	.	.	.
CCOC(=O)c1ccc(NC(=S)NCCc2ccc(F)cc2)cc1	.	23	28	.	.	.
COc1ccccc1CNC(=O)CCCNC(=O)Cn1cnc2sc(C)c(C)c2c1=O	.	.	.	.	.	.
Cc1ccccc1C(=O)O/N=C(\N)c1ccncc1	.	.	.	.	.	.
CCC(Oc1ccccc1)C(=O)Nc1ccc(S(=O)(=O)Nc2cc(C)on2)cc1 (stereo unspecified)	29	.	.	.	.	.
O=C(Nc1c(F)cccc1F)c1cnc(N2CCN(c3ccccn3)CC2)c2ccccc12	.	.	30	.	.	.
O=C(O)c1cccc(-c2ccc(/C=N/Nc3ccc([N+](=O)[O-])cc3)o2)c1	.	18	.	.	.	17
CCCCOC(=O)CSc1nc(N)c(C#N)c(-c2ccc(OCC)cc2)c1C#N	.	.	27	.	.	.
Nc1[nH]n2c(=O)cc(-c3ccccc3)nc2c1N=Nc1ccc(S(N)(=O)=O)cc1	.	.	25	.	.	.
O=C(O)C(O)C(O)c1nc2ccccc2[nH]1 (stereo unspecified)	.	.	.	.	.	.
COc1cc(/C=C2\SC(=S)N(NC(=O)c3ccc(O)c(OC)c3)C2=O)ccc1O	.	17	.	.	.	27
O=C(Nc1ccc(Oc2ccccc2)cc1)C1CCN(c2c3c(nc4ncnn24)CCC3)CC1	.	.	.	.	36	.
COc1ccc(OCC(O)CN(C2CCCCC2)C2CCCCC2)cc1 (stereo unspecified)	.	.	26	.	.	.
CCOC(=O)c1cnc2cc(F)c(F)cc2c1N1CCN(C)CC1	.	.	.	.	.	.
OCC1CCCCN1CC(O)COC(c1ccc(F)cc1)c1ccc(F)cc1 (stereo unspecified)	.	.	.	.	.	.
CCN(C(=O)C1CCN(c2nc(-c3ccc(OC)cc3)no2)CC1)c1ccc(OC)cc1	.	.	.	.	42	.
Cc1cc(NC(=O)CCC(=O)N(CC(=O)NC2CCCC2)Cc2ccc(F)cc2)no1	.	.	.	.	.	.
COc1cccc(C(=O)C[n+]2ccccc2/C=N/O)c1	.	.	.	.	27	.
NNC(=O)c1ccc(CSc2cccc3cccnc23)cc1	.	.	.	.	.	29
Cc1cnc(CNC(=O)c2ccc3oc(C(C)C)nc3c2)[nH]1	.	.	.	.	.	.
Cc1cc(C)c(C(=O)c2ccc(C(=O)N3CCCCC3)cc2)c(C)c1	.	28	.	.	.	36
COc1ccc(C(=O)N/C(=C\c2ccco2)C(=O)OCc2ccco2)cc1	.	.	.	.	.	.
CCCCNC(=O)c1ccc2c(c1)N(CC)C(=O)c1ccccc1S2(=O)=O	.	.	.	.	33	.
O=C(NCCc1ccco1)c1cc(COc2cccc(C(F)(F)F)c2)on1	.	.	.	.	.	.
COc1ccc(OCC(=O)Nc2nccs2)cc1	.	17.1	.	.	.	.
SMILES	M1 PAM	M1 ag parental	CHO-K1 Ca antag	M1 PAM parental	CHRM1 antagonist	M1 ag
O=C(NNC(=O)c1ccncc1)Nc1ccc(N=Nc2ccccc2)cc1	.	.	.	.	.	18
Oc1ccccc1C1=Nc2nc3ccccc3n2C(c2ccccc2)C1 (stereo unspecified)	.	.	.	.	.	.
O=C(NCCOc1ccccc1Cl)c1ccc2c(c1)S(=O)(=O)c1cc(Cl)ccc1C2=O	.	.	.	.	.	.
O=C(NCc1ccccc1)C1CCCN(c2ncnc3c2nc2n3CCCCC2)C1 (stereo unspecified)	.	.	.	.	.	.
CC(=O)Nc1ccccc1OCC(=O)c1cc(C)n(Cc2cccs2)c1C	.	.	.	.	32	.
CC(=O)c1c(C)[nH]c(C(=O)COC(=O)CN(C)S(=O)(=O)c2ccc(Cl)cc2)c1C	.	.	.	.	.	.
O=c1[nH]c(=S)[nH]c2nc(-c3cccs3)cc(C(F)(F)F)c12	.	.	.	.	.	.
O=C(CN1CCCCC1)N1c2ccccc2CCc2ccccc21	.	.	.	.	93	.
CCOC(=O)c1sc(NC(=O)CSc2nc3c(c(=O)n2-c2ccc(C)cc2)SCC3)c(C(=O)OCC)c1C	.	.	.	.	.	.

Bioassay records: PubChem, The Scripps Research Institute Molecular Screening Center
